For assay [1], the target named is Tumor susceptibility gene 101 protein (Homo sapiens) (UniProt Q99816). The assay is described as follows: qHTS Assay for Iinhibitors of HIV-1 Budding by Blocking the Interaction of PTAP/TSG101: Hit Validation (AID 651600). Also: potency is read from the fitted curve at half-maximal effect; nearly all actives have a fitted effect of over 70% in size. In outline: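 FITC-PTAP peptide (50 nM final) binding to Tsg101 binding domain (10 uM final) was measured by polarization after 20 min at r.t. with compounds, in 10 mM HEPES pH 7.5 buffer with 0.15 M NaCl and 0.01% Tween 20.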
For orientation: In qHTS, concentration-response curves come from the screen itself.

Assay [2] has as its target Rap guanine nucleotide exchange factor 3 (Homo sapiens) (UniProt O95398). The assay is described as follows: Confirmatory qHTS for antagonist of cAMP-regulated guanine nucleotide exchange factor 3 (EPAC1) (AID 1645880).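 Also: plate controls were DMSO only for no effect and full effect of the ATA control for full effect; nearly all actives have a fitted effect of over 55% in size.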 Particulars: EPAC1 Rap1B-BODIPY-GDP exchange, fluorescence; activity, negative = inhibition: at 115 µM (top of the series). In outline:
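Nucleotide exchange uses 100 nM EPAC1, 250 nM RAP1B-BODIPY-GDP and 50 uM GDP, with compounds in a concentration-titration series. After 5 min at room temperature, fluorescence (480 nm ex/540 nm em) is read every 5 min for 30 min. Data are normalized to control ATA and DMSO.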

Assay [3] shares this target. Description: Confirmatory qHTS for agonist of cAMP-regulated guanine nucleotide exchange factor 3 (EPAC1) (AID 1645881). Also: nearly all actives have a fitted effect of over 75% in size. Also: potency is read from the fitted curve at half-maximal effect.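 As to activation: EPAC1 catalysed release of BODIPY-GDP from Rap1B seen as fluorescence loss; 100% = effect of cAMP agonist control.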
Assay [4] has as its target Rap guanine nucleotide exchange factor 4 (Homo sapiens) (UniProt Q8WZA2). The assay is described as follows: Confirmatory qHTS for agonist of cAMP-regulated guanine nucleotide exchange factor 4 (EPAC2) (AID 1645884).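 Also: nucleotide exchange releases bodipy-GDP from Rap1 and this lowers its fluorescence; nearly all actives have a fitted effect of over 65% in size.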 Also: potency is read from the fitted curve at half-maximal effect. As to activation: % is scaled to controls: 0 for no effect and ±100 for the full control effect.
Assay [5] has the same target. Description: Confirmatory qHTS for antagonist of cAMP-regulated guanine nucleotide exchange factor 4 (EPAC2) (AID 1645885). Also: nearly all actives have a fitted effect of over 25% in size. Also: potency is read from the fitted curve at half-maximal effect.
Assay [6] concerns the target Rap guanine nucleotide exchange factor 3 (Homo sapiens) (UniProt O95398). Description: Counterscreen qHTS for agonist of cAMP-regulated guanine nucleotide exchange factor 3 (EPAC1) (AID 1645889). Also: potency is read from the fitted curve at half-maximal effect; nearly all actives have a fitted effect of over 40% in size. In outline:
(§1)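 Rap1B–BODIPY-GDP (250 nM) with 50 uM GDP; compounds pin-transferred to 9.74 nM–152 uM final (activator) or from 7.32 nM upwards (inhibitor). Fluorescence Ex/Em 480/540 nm read at 5 and 30 min, then after adding cAMP or buffer, at room temperature.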

The target is the same in assay [7]. Description: Counterscreen qHTS for antagonist of cAMP-regulated guanine nucleotide exchange factor 3 (EPAC1) (AID 1645888).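 Also: fluorescence loss as bound BODIPY-GDP is released from Rap1B; % of control where 0% means no effect.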 In outline: as §1
Assay [8] addresses Cytochrome P450 3A4 (Homo sapiens) (UniProt P08684). The assay is described as follows: qHTS Assay for Activators of Cytochrome P450 3A4 (AID 885). Also: nearly all actives have a fitted effect of over 65% in size. The method in brief: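 Human CYP3A4 (20 nM) with Luciferin-PPXE at 25 uM (its KM) in 200 mM KPO4; 10 min compound preincubation, then NADPH regeneration and 60 min reaction at RT. Luciferin read by luminescence; normalized to 57 uM ketoconazole full inhibition.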

A short description of assay [9]: Confirmation and Secondary Assay for Modulators of Hemoglobin Beta Chain Splicing at IVS2 654 locus (AID 910).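 Also: HeLa cells stably carrying EGFP split by mutant beta-globin IVS2-654 intron; % of control where 0% means no effect.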 The method in brief: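 HeLa cells stably expressing EGFP interrupted by β-globin IVS2-654 intron, seeded overnight in Opti-MEM/2% FCS, then treated 2 days at 37 °C. Restored splicing read as total peak GFP intensity per well by laser scanning cytometry (488 nm excitation, 500–520 nm emission); 500 nM antisense PNA as control.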

A short description of assay [10]: Confirmation and Secondary Assay for Modulators of Hemoglobin Beta Chain Splicing at IVS2 705 locus (AID 930).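 Also: HeLa cells stably expressing the EGFP-705 splicing reporter; GFP fluorescence per well restored by corrected splicing of the IVS2-705 intron in EGFP; % of control where 0% means no effect.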 The method in brief:
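Splice-correction reporter: EGFP cDNA split by beta-globin intron 2 bearing the 705 mutation, stably in HeLa. Compound incubation 2 days, 37C; fluorescent objects 5-250 µm summed per well.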

The target in assay [11] is Ubiquitin carboxyl-terminal hydrolase 1 (Homo sapiens) (UniProt O94782). Description: Inhibitors of USP1/UAF1: Pilot qHTS (AID 504865).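 Also: rhodamine fluorescence freed from ubiquitin-rhodamine substrate followed over time; top concentration of the series differs between compounds; % is scaled to controls: 0 for no effect and ±100 for the full control effect; nearly all actives have a fitted effect of over 35% in size.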 The method in brief:
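Deubiquitinase activity followed as kinetic rhodamine fluorescence release from 150 nM Ub-Rho. 1 nM USP1/UAF1 with compound, after 15 min room-temperature preincubation, in HEPES pH 7.8 buffer containing TCEP, EDTA, BSA and Tween-20.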

Assay [12] concerns the target Cytochrome P450 1A2 (Homo sapiens) (UniProt P05177). Description: p450-cyp1a2 (AID 410; calls by dose curve; also: potency is read from the fitted curve at half-maximal effect). In outline:
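20nM CYP1A2 with 100uM Luciferin-ME (at Km) in 100mM KPO4; compound preincubated 10 min, NADPH regeneration added, 60 min at room temperature. Luciferin quantified by luminescence after detection reagent; normalized to 57 uM furafylline.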

Assay [13] addresses Mitogen-activated protein kinase 10 (Mus musculus) (UniProt Q61831). The assay is described as follows: JNK3 AlphaScreen Assay (AID 530; active = well fitted curve in either direction with a large enough effect, not every such curve was filed as active;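 also: kinase came from lysate of stimulated human HepG2 cells; signal reports phosphorylation of biotinylated GST-cJun 1-79 at Ser73 with 10 µM ATP; % is scaled to controls: 0 for no effect and ±100 for the full control effect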). In outline:
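Pre-activated (IL-1β/TNFα) JNK3 in HepG2 lysates phosphorylates biotin-GST-cJun(1-79), 10 uM ATP; anti-phospho-cJun(Ser73) AlphaScreen read at room temperature, pH 7.6 Tris buffer. Compounds pre-incubated 15 min as titrations.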

In assay [14] the target is Cytochrome P450 2C9 (Homo sapiens) (UniProt P11712). Description: qHTS Assay for Inhibitors and Substrates of Cytochrome P450 2C9 (AID 883). Also: potency is read from the fitted curve at half-maximal effect; nearly all actives have a fitted effect of over 60% in size. The method in brief:
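10nM CYP2C9 + 100uM Luciferin-H (=KM), 25mM KPO4; cpd 10 min 37C; NADPH regen, 60 min 37C; stop/detect with P450 Glo-Buffer 20 min; luminescence. Norm. to 57uM sulphaphenazole as full inhibition.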

Assay [15] deals with Cytochrome P450 3A4 (Homo sapiens) (UniProt P08684). Description: qHTS Assay for Inhibitors and Substrates of Cytochrome P450 3A4 (AID 884). Also: potency is read from the fitted curve at half-maximal effect; nearly all actives have a fitted effect of over 50% in size. The method in brief:
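20 nM human CYP3A4 with 25 uM Luciferin-PPXE (at KM) in 200 mM KPO4, preincubated 10 min with compound; NADPH regeneration started a 60 min RT reaction. Luciferin detected by luminescence, normalized to 57 uM ketoconazole as full inhibition.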

The target in assay [16] is Cytochrome P450 2C19 (Homo sapiens) (UniProt P33261). The assay is described as follows: qHTS Assay for Inhibitors and Substrates of Cytochrome P450 2C19 (AID 899). Also: potency is read from the fitted curve at half-maximal effect; nearly all actives have a fitted effect of over 60% in size. In outline:
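Luminescent read-out of luciferin formed from Luciferin-H EGE (10uM, equal to KM). Enzyme 5nM in 50mM KPO4; compound added, 10 min at 37C, then NADPH regenerating system for 60 min at 37C. Full inhibition defined by 57uM ketoconazole.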

The target in assay [17] is DNA dC->dU-editing enzyme APOBEC-3G (Homo sapiens) (UniProt Q9HC16). The assay is described as follows: qHTS for inhibitors of Vif-A3G interactions: Validation (AID 588379). Also: 0% is about no effect. In outline: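 HeLa cells stably expressing Vif and A3G-eYFP, 700 cells/well, incubated overnight at 37 deg C, then exposed to compound overnight at 37 deg C. Inhibition of Vif-mediated degradation read as increased yellow fluorescence (Ex 488/Em 500-530) by laser-scanning cytometry.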

Assay [18] deals with Lysosomal acid glucosylceramidase (Homo sapiens) (UniProt P04062). The assay is described as follows: Glucocerebrosidase-p2 (AID 348; in the data active = potency below about 10 µM; also: potency is read from the fitted curve at half-maximal effect). The conditions noted are these: purified GBA, blue fluorogenic substrate, 40 min. The method in brief: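 Compounds titrated from 0.6 nM upwards against 0.2 nM enzyme in pH 5.9 citric acid/KH2PO4, taurocholate, tween-20; blue fluorogenic substrate 80 uM, 40 min room temperature, stopped and read Ex 365/Em 440 for AC50.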

Assay [19] is described as follows: NFAT Signaling Pathway (AID 444; active = well fitted curve in either direction with a large enough effect, not every such curve was filed as active;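 also: carbachol stimulus at about its EC50 of 1 µM final; % is scaled to controls: 0 for no effect and ±100 for the full control effect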). The conditions noted are these: Jurkat NFAT-bla M1, carbachol, beta-lactamase ratio, 5 h; at 7.69 µM (top of the series) unless noted. In outline:
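Jurkat cells with NFAT-driven β-lactamase reporter and co-expressed M1 receptor, stimulated with carbachol (final 1 uM, ~EC50), compound titration, 5 h at 37 °C. CCF4 loaded 1 h at RT; 460/530 nm ratio gave %activity and AC50.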

A short description of assay [20]: Stat Signaling Pathway (AID 446; active = well fitted curve in either direction with a large enough effect, not every such curve was filed as active;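 also: ME-180 cervical cancer cells given 40 pM IL-6 alongside compound; SIE-controlled beta-lactamase reporter measured as 460/530 nm FRET emission ratio; % is scaled to controls: 0 for no effect and ±100 for the full control effect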). In outline: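 ME-180 cells carrying a SIE-driven beta-lactamase reporter are stimulated with 40 pM IL-6 for 5 h at 37C in the presence of compound. The 460/530 nm FRET substrate ratio is read after 2.5 h at RT. Data are normalised to 300 pM IL-6 and to 125 nM JAK inhibitor controls.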
The target in assay [21] is Glucocorticoid receptor (Homo sapiens) (UniProt P04150). The assay is described as follows: GR-GFP Redistribution (AID 450;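 active = compounds whose dose series gives a full or clear partial fitted curve of increased nuclear translocation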; also: potency is read from the fitted curve at half-maximal effect). The conditions noted are these: U2OS GR-GFP nuclear translocation, laser cytometry, 2 h.
Assay [22] shares this target. The assay is described as follows: GR-EFC Redistribution (AID 451; calls by dose curve; also: potency is read from the fitted curve at half-maximal effect). The conditions noted are these: CHO-K1 GR-EFC translocation, beta-gal luminescence, 2 h. In outline:
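CHO-K1 cells expressing nuclear EA and GR-ED fragments of b-gal; compounds titrated up to 46 uM final, 2 h at 37 C. GR nuclear translocation read as complemented b-gal luminescence after 1 h RT detection.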

Assay [23] deals with 3',5'-cyclic-AMP phosphodiesterase 4B (Homo sapiens) (UniProt Q07343). The assay is described as follows: qHTS Assay for Inhibitors of PDE-IV (AID 607; active = well fitted activation curve with a large enough effect in the main read-out, with a control signal flat, not every such curve was filed as active; also: % of control where 0% means no effect). In outline:
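HEK293 ACTOne cells with CNG channel (1000/well), endogenous PDE4; membrane potential dye, compounds up to 22.9 uM final. Fluorescence Ex 535/Em 590; RO 20-1724 (100 uM final) as reference.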

Unmarked numbers belong to inactive results. Inconclusive results are not listed. Activity calls are given as the source filed them. Unless noted, calls follow the shape of the dose curve; as a rule, active = well fitted curve in the direction sought with a large enough effect; inconclusive = small, poorly fitted or top-dose-only effect, or another doubt; inactive = no such curve, though single readings can be large; an effect the other way counts as inactive or inconclusive.

Sequence of Rap guanine nucleotide exchange factor 3 (Homo sapiens) (O95398 whole entry, looked up): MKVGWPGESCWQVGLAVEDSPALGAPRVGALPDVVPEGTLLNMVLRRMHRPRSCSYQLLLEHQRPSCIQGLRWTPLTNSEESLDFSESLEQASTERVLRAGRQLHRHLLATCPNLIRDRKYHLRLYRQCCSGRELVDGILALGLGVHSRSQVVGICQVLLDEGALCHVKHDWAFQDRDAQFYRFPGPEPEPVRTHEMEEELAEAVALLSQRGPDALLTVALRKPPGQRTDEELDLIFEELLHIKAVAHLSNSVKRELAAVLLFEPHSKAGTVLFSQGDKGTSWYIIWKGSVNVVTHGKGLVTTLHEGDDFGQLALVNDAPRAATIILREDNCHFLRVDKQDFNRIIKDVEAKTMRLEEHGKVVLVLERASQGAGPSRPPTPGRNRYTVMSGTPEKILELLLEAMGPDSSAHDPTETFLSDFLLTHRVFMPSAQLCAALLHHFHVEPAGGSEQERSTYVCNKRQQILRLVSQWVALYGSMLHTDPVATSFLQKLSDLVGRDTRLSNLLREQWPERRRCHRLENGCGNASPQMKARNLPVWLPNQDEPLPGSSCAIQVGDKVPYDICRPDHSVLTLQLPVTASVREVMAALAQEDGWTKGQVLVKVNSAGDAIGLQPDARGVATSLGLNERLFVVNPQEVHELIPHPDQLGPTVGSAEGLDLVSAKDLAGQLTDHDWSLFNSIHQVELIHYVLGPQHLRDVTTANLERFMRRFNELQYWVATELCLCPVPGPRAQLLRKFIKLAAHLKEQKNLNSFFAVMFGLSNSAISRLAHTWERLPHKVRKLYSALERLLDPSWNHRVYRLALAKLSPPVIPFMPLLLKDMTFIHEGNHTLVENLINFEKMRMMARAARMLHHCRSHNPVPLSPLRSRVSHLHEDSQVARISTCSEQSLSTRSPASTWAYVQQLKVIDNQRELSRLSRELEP
Sequence of Cytochrome P450 3A4 (Homo sapiens) (P08684 whole entry, looked up): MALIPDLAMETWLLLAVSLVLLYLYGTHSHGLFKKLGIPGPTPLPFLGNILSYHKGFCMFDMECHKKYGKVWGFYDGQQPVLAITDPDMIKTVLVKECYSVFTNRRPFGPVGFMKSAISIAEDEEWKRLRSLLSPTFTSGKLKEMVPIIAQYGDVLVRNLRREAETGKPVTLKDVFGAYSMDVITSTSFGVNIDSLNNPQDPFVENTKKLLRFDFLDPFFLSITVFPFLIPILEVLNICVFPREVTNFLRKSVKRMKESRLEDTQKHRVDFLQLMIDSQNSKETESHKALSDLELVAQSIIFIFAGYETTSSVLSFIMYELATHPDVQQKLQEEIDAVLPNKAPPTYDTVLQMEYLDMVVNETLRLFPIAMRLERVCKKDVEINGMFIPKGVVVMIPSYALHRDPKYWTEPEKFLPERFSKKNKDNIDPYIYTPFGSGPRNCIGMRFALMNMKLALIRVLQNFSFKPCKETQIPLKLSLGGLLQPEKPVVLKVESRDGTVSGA
Sequence of Rap guanine nucleotide exchange factor 4 (Homo sapiens) (Q8WZA2 whole entry, looked up): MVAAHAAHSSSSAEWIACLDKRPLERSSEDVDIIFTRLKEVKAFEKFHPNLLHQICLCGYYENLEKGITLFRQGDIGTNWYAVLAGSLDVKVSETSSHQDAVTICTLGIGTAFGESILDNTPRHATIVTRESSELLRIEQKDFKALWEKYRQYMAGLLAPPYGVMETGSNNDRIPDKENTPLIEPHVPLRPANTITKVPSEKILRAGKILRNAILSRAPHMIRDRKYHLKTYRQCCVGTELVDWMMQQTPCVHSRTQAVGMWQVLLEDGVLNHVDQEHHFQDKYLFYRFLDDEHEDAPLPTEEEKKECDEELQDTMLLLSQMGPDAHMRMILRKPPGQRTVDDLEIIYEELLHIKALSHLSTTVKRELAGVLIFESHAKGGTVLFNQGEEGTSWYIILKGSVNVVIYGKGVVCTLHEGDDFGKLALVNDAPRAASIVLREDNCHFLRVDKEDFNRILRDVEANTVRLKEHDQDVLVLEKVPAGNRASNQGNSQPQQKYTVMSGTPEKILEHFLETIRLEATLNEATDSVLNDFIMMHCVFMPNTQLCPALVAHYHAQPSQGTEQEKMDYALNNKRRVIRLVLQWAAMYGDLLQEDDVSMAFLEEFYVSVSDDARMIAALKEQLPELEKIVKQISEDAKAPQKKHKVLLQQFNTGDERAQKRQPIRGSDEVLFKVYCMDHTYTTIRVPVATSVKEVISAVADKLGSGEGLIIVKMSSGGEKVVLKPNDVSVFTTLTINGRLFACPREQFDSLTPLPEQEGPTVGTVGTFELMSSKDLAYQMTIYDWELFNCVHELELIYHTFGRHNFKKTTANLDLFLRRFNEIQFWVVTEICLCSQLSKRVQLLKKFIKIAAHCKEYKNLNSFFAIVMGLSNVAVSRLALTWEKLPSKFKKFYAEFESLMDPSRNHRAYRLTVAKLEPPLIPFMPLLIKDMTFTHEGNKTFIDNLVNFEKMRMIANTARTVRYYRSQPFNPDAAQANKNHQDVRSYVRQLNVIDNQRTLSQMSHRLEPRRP
Sequence of Ubiquitin carboxyl-terminal hydrolase 1 (Homo sapiens) (O94782 whole entry, looked up): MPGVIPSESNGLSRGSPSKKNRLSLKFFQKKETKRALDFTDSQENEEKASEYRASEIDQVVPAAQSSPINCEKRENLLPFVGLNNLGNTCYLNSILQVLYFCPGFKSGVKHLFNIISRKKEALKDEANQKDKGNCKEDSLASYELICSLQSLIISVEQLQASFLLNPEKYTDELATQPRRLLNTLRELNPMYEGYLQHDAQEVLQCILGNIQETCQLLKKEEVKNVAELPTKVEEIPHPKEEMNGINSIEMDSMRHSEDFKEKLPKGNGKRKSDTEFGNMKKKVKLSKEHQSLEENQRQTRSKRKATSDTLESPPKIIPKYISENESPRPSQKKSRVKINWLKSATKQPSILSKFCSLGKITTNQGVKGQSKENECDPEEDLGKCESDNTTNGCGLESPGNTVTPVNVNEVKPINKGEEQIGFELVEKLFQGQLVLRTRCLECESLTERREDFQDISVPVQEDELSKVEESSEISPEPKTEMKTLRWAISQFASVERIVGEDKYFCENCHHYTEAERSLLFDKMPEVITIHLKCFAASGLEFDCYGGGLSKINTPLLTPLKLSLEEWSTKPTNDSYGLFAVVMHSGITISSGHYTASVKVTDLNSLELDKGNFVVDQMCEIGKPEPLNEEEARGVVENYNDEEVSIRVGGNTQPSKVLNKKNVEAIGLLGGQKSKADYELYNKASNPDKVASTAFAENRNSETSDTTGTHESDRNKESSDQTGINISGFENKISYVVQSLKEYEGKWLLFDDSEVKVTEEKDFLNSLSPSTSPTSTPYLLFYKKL
Sequence of Glucocorticoid receptor (Homo sapiens) (P04150 whole entry, looked up): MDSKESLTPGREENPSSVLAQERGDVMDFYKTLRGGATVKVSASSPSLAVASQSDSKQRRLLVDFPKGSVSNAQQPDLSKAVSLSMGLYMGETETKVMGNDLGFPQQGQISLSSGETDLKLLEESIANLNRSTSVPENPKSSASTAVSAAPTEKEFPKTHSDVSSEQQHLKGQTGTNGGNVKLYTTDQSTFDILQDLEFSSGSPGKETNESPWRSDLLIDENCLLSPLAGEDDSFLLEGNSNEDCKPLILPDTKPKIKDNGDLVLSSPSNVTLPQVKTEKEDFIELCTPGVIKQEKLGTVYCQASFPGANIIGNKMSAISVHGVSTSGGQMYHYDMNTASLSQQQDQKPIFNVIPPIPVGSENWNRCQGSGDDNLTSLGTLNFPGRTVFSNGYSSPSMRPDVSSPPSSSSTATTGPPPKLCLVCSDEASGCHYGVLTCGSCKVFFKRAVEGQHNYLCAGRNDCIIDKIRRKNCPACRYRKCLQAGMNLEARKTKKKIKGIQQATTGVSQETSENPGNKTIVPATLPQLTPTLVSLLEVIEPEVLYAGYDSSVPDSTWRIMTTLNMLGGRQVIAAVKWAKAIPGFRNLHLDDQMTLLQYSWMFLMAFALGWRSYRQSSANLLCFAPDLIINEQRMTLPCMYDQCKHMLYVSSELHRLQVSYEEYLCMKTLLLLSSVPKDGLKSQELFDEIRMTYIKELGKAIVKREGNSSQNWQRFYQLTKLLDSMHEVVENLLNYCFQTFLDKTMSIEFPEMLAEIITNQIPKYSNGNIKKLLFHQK
Sequence of 3',5'-cyclic-AMP phosphodiesterase 4B (Homo sapiens) (Q07343 whole entry, looked up): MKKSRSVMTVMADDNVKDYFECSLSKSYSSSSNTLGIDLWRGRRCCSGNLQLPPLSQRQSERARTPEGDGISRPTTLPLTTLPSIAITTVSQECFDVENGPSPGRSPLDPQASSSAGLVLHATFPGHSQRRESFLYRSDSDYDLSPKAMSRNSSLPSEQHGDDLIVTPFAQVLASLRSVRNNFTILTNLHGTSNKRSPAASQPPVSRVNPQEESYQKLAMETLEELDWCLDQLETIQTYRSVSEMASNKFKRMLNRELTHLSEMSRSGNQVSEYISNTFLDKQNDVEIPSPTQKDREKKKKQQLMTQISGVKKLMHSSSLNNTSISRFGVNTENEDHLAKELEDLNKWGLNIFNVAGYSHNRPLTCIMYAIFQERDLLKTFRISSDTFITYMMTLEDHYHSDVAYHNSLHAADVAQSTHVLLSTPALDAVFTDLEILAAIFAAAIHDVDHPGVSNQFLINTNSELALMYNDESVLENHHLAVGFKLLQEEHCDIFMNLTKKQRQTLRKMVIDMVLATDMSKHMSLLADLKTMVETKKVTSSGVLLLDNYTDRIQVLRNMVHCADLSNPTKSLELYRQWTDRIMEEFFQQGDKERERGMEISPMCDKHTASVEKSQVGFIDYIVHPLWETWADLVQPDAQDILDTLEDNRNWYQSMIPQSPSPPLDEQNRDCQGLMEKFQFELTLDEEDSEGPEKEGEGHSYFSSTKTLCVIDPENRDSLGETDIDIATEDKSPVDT

Consider `O=C1c2cccc3c(O)ccc(c23)C(=O)N1Cc1ccco1`, for which the Potency in [1] is 1.46 µM (active); in assay [3], 100 µM (active); in [4], 100 µM (active); in assay [5] it was 67.5 µM (active); in [6], 70.8 µM (active). In assay [2], the Potency result was “inactive”.
Take `CC#C[C@@H](CC)c1ccc2ccn(C)c2c1`: the Potency entry in assay [2] and in [3] was “inactive” each time. Further, in assay [4], the activation was 5.93% [at 17.1 µM, percent relative to cAMP agonist control]. For the same molecule, the activity change, negative = inhibition in [7] is -25.8% [at 30.8 µM].
For the molecule `CCOC(=O)C1(O)Oc2cc(OC)cc(OC)c2C(=O)C1c1ccccc1` (centres undefined), the molecule was called inactive in assay [8]. In addition, the Potency entry in assay [9], in assay [10], in assay [11], in assay [2], in assay [3] and in assay [4] was “inactive” each time. For the same molecule, in assay [5], the Potency entry is “inactive”.
For `CC(C)=CCc1c(O)cc(O)c2c1O[C@H](c1ccccc1)CC2=O`, the Potency in assay [12] was 0.316 µM (active); in assay [14] it was 3.16 µM (active); in assay [15] it was 12.6 µM (active); in assay [16] it was 1 µM (active); in [5] it was 39.3 µM (active). Further, the Potency entry in assay [13], in [2], in assay [3] and in assay [4] was “inactive” in each case. Also, the outcome in assay [8] and in assay [17] was inactive.
Regarding `O=c1cnc2cnc(OCc3ccccc3)nc2n1CCc1ccccc1`, the Potency was more than 11.4 µM in assay [18], more than 9.22 µM in assay [21], more than 46 µM in assay [22] and 31.2 µM (active) in assay [5]. Also, in assay [19], the activity change, negative = inhibition was -27.9%. In [20], the call was inactive. Further, the Potency entry in assay [23], in [2], in assay [3] and in assay [4] was “inactive” each time.
For `CC1(C)C(OC(=O)CCC(=O)O)CC[C@]2(C)C1CC[C@@]1(C)C2C(=O)C=C2[C@@H]3C[C@@](C)(C(=O)O)CC[C@]3(C)CCC21C` (some centres undefined), the Potency entry in assay [9], in assay [10], in [11], in assay [2], in [3] and in assay [4] was “inactive” in each case. Moreover, the Potency in [5] was 15.6 µM (active).
Take `COC(=O)[C@@]1(C)CCC[C@@]2(C)c3ccc(O)c(C(C)C)c3CCC21` (some centres undefined): in assay [15], the Potency is 31.6 µM (active). In addition, the molecule was classed as inactive in [8]. In addition, the Potency result in [9], in assay [10], in assay [2], in assay [3], in assay [4] and in [5] was “inactive” throughout.

The values are drawn from PubChem BioAssay (NCATS).
